# IP6K1 inhibitor – Primary qHTS assay for small molecule inhibitors of Inositol hexaphosphate kinase 1 (IP6K1); IP6K1 kinase, ADP-Glo luminescence, 2 h; active compounds read low; activity change, % (series mostly up to about 58 µM); actives 0.81% (n = 140,000); AID 1645851, 2021; in the data active means activity change below about -25%; further: on the % scale 0 is the no-effect control and ±100 the full control effect
#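 ADP-Glo luminescence measures ADP made by human IP6K1 during a 2 h RT reaction with ATP/IP6 (mix at 1.3 mM/130 uM); top library doses 57.5 and 19.1 uM final.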
# KDM5B inhibitor – Primary screen for KDM5B Histone Demethylases FDH-coupled qHTS; Potency, µM (series often up to 57.7 µM), usual class: inhibitors; AID 1347165, 2019; Lysine-specific demethylase 5B (Homo sapiens), Q9UGL1; actives 2.6% (n = 220,000); KDM5B demethylase, FDH-coupled NADH fluorescence (FDH is formaldehyde dehydrogenase); further: potency means the concentration at half of the fitted maximal effect; 0% is about no effect; nearly all actives have a fitted effect of over 70% in size
#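 Compound dilutions met 200 nM (final) KDM5BΔAP for 10 min at room temperature before substrate addition. The substrate mix held 12.5 µM H3K4me3 with cofactors 25 µM α-ketoglutarate and 50 µM Fe²⁺. NADH signal gain over 30 min defined activity.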
# * marks the source's active call; other numbers are inactive results; i = inactive; ? = inconclusive; · = no result shown; ! = a repeat was not active. Rows were chosen to be rich in hits. Some 2.8% of all compounds tested hit in one or more screens of this group.
SMILES,IP6K1 inhibitor,KDM5B inhibitor
COc1cccc(NC(=O)N2CCN3C(=O)N(C)C[C@H]3C2)c1,11,i
CCOc1cc(/C=C2\C(=O)Nc3ccccc32)ccc1OC(F)F,·,i
CC(C)C(=NNC(=O)c1ccc(Br)cc1)C(C)C,·,i
Cc1ccc(Cl)cc1NC(=O)COc1ncnc2ccc(Br)cc12,·,i
CC1(C(=O)O)CCN(C(=O)c2ccc(C(F)(F)F)cc2)CC1,-4,i
O=C(CSc1nc(Cl)nc2nc[nH]c12)Nc1ccccc1F,·,i
O=C(CCc1ccccc1)N(Cc1cccnc1)c1nc2ccc(F)cc2s1,-15,i
COc1ccc(CN2CCNc3cc(Nc4ccccc4)ncc3C2)cn1,1,32µM*
Cn1c(=O)oc2cc(NC(=O)Nc3ccc(F)c(Cl)c3)ccc21,·,i
COc1ccc(-c2cccc(C(=O)N3CCN(C(=O)c4cccc(Cl)c4)CC3)c2)nn1,-7,·
Cn1ncc(N2CCC(CNC(=O)c3cn4cccnc4n3)C2)cc1=O (stereo not drawn),-9,28µM*
Cc1noc(-c2ccn3c(CNC(=O)COc4ccccc4)nnc3c2)n1,24,13µM*
Cc1cnc(CCNC(=O)c2cccs2)n1C1CCC1,19,·
O=C(Cc1cccc(F)c1)N1CC2CC(C1)[C@H]1CCCC(=O)N1C2 (stereo partly drawn),1,i
COC(=O)CNC(=O)c1cc(-c2ccc(Cl)cc2Cl)nc2c1cnn2C,-2,79µM*
O=C(NCCc1ccccn1)c1cccnc1OC1CCNCC1,16,28µM*
COc1cccc2c(C(C(=O)O)N3CCN(C(=O)OC(C)(C)C)CC3)c[nH]c12 (stereo not drawn),·,i
CC(C)CNC(=O)c1ccc2c(c1)NC(C)(COc1ccc3[nH]ccc3c1)CO2 (stereo not drawn),-4,32µM*
O=C1NC(C(=O)NCC2CCCCC2)Cn2cccc21 (stereo not drawn),-1,i
O=C(NCc1ccc(Cl)cc1)c1ccc2cncn2c1,4,?
COc1ccc(-c2nccc3c(=O)cc(N4CCN(C)CC4)oc23)cn1,-12,32µM*
Cc1nnc([C@@H]2CC(F)(F)CN2C(=O)c2nccc3ccccc23)o1,0,i
CCOC(=O)c1ccc(Oc2coc3cc(OCC=C(C)C)ccc3c2=O)cc1,·,i
COc1nccnc1NC1CCNCC1,0,16µM*
COc1ccccc1-c1nc(C(=O)NC(C)C)n2ccncc12,8,40µM*
SMILES,IP6K1 inhibitor,KDM5B inhibitor
O=C(N[C@@H]1CCOC[C@H]1OCCO)c1cc(C2CC2)nc2ccccc12,-6,28µM*
Cc1ncsc1CCNC(=O)c1ccc2nc(-c3ccccc3)cn2c1,10,25µM*
CC(C)CNC(=O)N1CCC(Nc2cccnc2)C1 (stereo not drawn),7,?
O=C(Nc1ccccc1)NC1CCN(c2nc3ncccc3o2)CC1,-5,25µM*!
Cc1nnc(NC(=O)c2cc(=O)c3ccccc3o2)s1,·,i
COc1ccc(-c2nc(C(=O)NC3CC3)n3ccccc23)cc1,17,32µM*
CCc1nnc(NC(=O)c2nc(S(=O)(=O)Cc3cccc(C)c3)ncc2Cl)s1,-4,i
Fc1cccc(CN2CCNc3cnc(OCc4cccnc4)cc3C2)c1,-17,?
O=C(Nc1ccc(F)cc1)C(Sc1ccccn1)c1ccccc1 (stereo not drawn),·,i
Cc1ccc(-c2nn(-c3cccc(F)c3)cc2CN(C)CCO)o1,7,25µM*
COc1ccccc1-n1cc(-c2ccnc(N3CC(n4cccn4)C3)n2)cn1,19,32µM*
Cc1ccccc1C(=O)N1CCN(c2nc3ncccc3o2)CC1,-3,?
CC(C)c1nc2c(c(-c3ccc(O)cc3)n1)CN(Cc1ccc(OC(F)(F)F)cc1)CC2,1,18µM*
Cc1cc(C)nc(NC(=O)CCSc2ccc(Cl)cc2)n1,·,i
N#CC(C(=O)C1CCCCC1C(F)(F)F)c1ccc(C(F)(F)F)cn1 (stereo not drawn),·,i
CCc1noc(-c2ccn3c(CNC(=O)c4ccc(F)cc4Cl)nnc3c2)n1,19,i
CN(Cc1nc2c(n1Cc1ccccc1)C(=O)N(CC1CCOCC1)CCN2)c1ccccc1,-20,i
COc1ccccc1C(=O)N1CCn2c(nnc2-c2ccccc2)C1,-4,i
O=C(Nc1cccc(F)c1)C1CC2CCCC(C1)C2=O (stereo not drawn),·,i
O=C(NCc1nnc2ccc(-c3ccccc3)nn12)c1cc(F)ccc1Cl,12,18µM*
COCCNC(=O)c1ccc2c(c1)N(C)C(CC(=O)N1CCCCC1)CO2 (stereo not drawn),3,?
CC1(CCCCc2ccccc2)COc2ccc(C(=O)N3CCOCC3)cc2N1 (stereo not drawn),-9,?
O=c1cc(N2CCOCC2)oc2c(-c3cccc(F)c3)nccc12,-12,40µM*
CC(=O)NC1(C)CCN(Cc2ccc(-c3ccc4ccccc4c3)cc2)C1 (stereo not drawn),-1,?
O[C@H]1[C@H](NCc2ccc(Cl)cc2)[C@@H](c2ccc(N3CCOCC3)nc2)C[C@H]1O,7,40µM*
SMILES,IP6K1 inhibitor,KDM5B inhibitor
O=C(Cc1c[nH]c2ncc(-c3ccccc3Oc3ccccc3)cc12)N1CCOCC1,-19,?
COCCN(C)C[C@@H]1CN(C(=O)c2cnc(SC)nc2)C[C@@H]1CO,0,i
CC(C)n1cc2cc(C(=O)NCc3ccccc3F)sc2c1,1,?
COc1ccc(C(=O)N2C[C@@H](CO)[C@H](c3ccncc3)C2)cc1,-9,i
O=C(Nc1cc(S(=O)(=O)N2CCCCC2)ccc1Oc1ccc(Cl)cc1)c1cnccn1,·,i
COCCn1c(C)cnc1CC1CCCN(Cc2ccc(F)cc2F)C1 (stereo not drawn),0,i
Cc1cn2nc(C(=O)NCc3cc(F)cc(F)c3)cc2c(N(C)Cc2ccccc2)n1,-12,20µM*
Cc1cccc(C(=O)N2CCC(Oc3ncccc3C(N)=O)C2)c1 (stereo not drawn),24,i
CC(C)CCN1CCNC(=O)C1CC(=O)N(Cc1cnn(C)c1)C1CC1 (stereo not drawn),-6,16µM*
CCn1ccc(C(=O)NCC(=O)N2CCCCCCNC(=O)CC2c2ccccc2)n1 (stereo not drawn),1,i
Cc1ccc(NC(=O)N2C[C@@H](F)C[C@H]2C(=O)N2CCc3ccccc3C2)c(Cl)c1,-1,·
COc1ccc(-c2cc3c(cn2)CN(Cc2cccnc2)CCN3)cc1F,-15,35µM*

# Source: PubChem BioAssay (National Center for Advancing Translational Sciences (NCATS))
